# Hits are enriched below; roughly 7.5% of the tested compounds scored in any of these assays.
# ELG1 genotox: genotoxicity induction in ELG1-luciferase HEK293T cells | HEK293T ELG1-luciferase reporter, luminescence, 16 h | Potency, µM (highest dose often 46 µM), inactives show at the highest dose activity change, positive = activation, usual class: activators | actives 1.3% (n = 330,000); also: % of control where 0% means no effect; nearly all actives have a fitted effect of over 60% in size
#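 Cells (2,000/well) expressing the ELG1-luciferase fusion are dosed by pin tool and kept 16 hr at 37 °C, 5% CO2. Signal comes from ONE-Glo luciferase reagent after 30 min at room temperature.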
# SMN2 splice up: enhancers of SMN2 splice variant expression. HEK293 SMN2-luciferase splicing reporter, luminescence, 30-36 h. Potency, µM (top dose mostly 46.1 µM), without a hit: at the highest dose activity change, positive = activation, most hits filed as activators. actives 2.8% (n = 210,000). AID 1458; also: % of control where 0% means no effect; nearly all actives have a fitted effect of over 55% in size
#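 qHTS luciferase splicing reporter: luminescence rises when SMN2 exon 7 is included in transfected HEK293 cells. Compound exposure lasted 30-36 h at 37C, with 4.5 mM final sodium butyrate as control, followed by a ONE-Glo read.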
# NPC1 promoter act: activators of NPC1 promoter. Huh7 NPC1 promoter luciferase reporter, 24 h. Potency, µM (highest dose often 9.22 µM), for the others: at the highest dose activation, hits mostly activators. actives 2.4% (n = 320,000); also: % of control where 0% means no effect; nearly all actives have a fitted effect of over 60% in size
#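 NPC1 promoter–luciferase Huh7 cells; 24 h compound; luminescence.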
# Luc counter: counter-screen: inhibitors of Kinase-Glo firefly luciferase; Potency, µM (titrated, usually from 38.3 µM), inactives show top-dose activity change, negative = inhibition, most hits filed as inhibitors; Q27757; actives 0.28% (n = 200,000); Kinase-Glo luciferase, ATP luminescence, 8 min; also: % is scaled to controls: 0 for no effect and ±100 for the full control effect; nearly all actives have a fitted effect of over 60% in size
#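 Compound is pinned into ATP-containing buffer (10 uM ATP, imidazole pH 7.2, 7 mM MgCl2). Kinase-Glo luciferase reagent is then added. Light output is recorded following an 8-min room-temperature incubation.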
# Rab9 prom act: activators of Rab9 promoter. Huh7 Rab9 promoter-luciferase reporter, luminescence, 24 h. Potency, µM (highest dose often 9.22 µM), for inactives: at the highest dose activation, negative = inhibition, actives largely listed as activators. actives 2.8% (n = 320,000); also: % of control where 0% means no effect; nearly all actives have a fitted effect of over 60% in size
#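 Stable Rab9-luc Huh7, 1500 cells/well, 2 h settle; cmpd in DMSO, 24 h, 37 °C/5% CO2; luciferase reagent 10 min RT; luminescence.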
# FLuc counter: counter-screen for miR-21 project: firefly luciferase inhibitors or activators. purified FLuc, Km substrates, luminescence inhibition. Potency, µM (highest dose often 57.5 µM), inactives show at the highest dose activity change, negative = inhibition, actives largely listed as inhibitors. actives 6.9% (n = 360,000). AID 588342;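 also: plate controls were vehicle for no effect and reference inhibitor for full effect; nearly all actives have a fitted effect of over 55% in size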
# Target sequence (P08659 whole entry, looked up): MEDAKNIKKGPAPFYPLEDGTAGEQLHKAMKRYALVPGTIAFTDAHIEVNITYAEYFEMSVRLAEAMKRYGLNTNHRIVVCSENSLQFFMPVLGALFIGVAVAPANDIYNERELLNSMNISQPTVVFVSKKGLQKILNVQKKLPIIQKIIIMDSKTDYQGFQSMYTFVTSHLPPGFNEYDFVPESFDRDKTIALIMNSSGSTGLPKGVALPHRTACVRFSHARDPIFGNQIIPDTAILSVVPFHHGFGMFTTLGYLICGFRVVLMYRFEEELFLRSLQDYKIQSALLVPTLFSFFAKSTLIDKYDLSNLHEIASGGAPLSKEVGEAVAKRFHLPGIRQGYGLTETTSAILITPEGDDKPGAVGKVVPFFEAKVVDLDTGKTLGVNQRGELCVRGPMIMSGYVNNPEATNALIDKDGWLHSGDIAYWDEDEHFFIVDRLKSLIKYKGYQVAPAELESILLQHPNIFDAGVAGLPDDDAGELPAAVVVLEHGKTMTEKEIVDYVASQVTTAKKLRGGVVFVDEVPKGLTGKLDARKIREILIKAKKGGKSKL
#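 Biochemical qHTS of compounds, final roughly 60 µM downward over six points, against 10 nM purified firefly luciferase using Km concentrations of substrates (10 uM D-luciferin, 10 uM ATP) in Tris acetate pH 7.5 buffer; luminescence output.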
# The depositor's hits bear a star; ? = inconclusive; · = not tested or not shown. Calls follow the shape of the dose curve; as a rule, active = well fitted curve in the direction sought with a large enough effect; inconclusive = small, poorly fitted or top-dose-only effect, or another doubt; inactive = no such curve, though single readings can be large; an effect the other way counts as inactive or inconclusive. Potency is read from the fitted curve at half-maximal effect.
SMILES,ELG1 genotox,SMN2 splice up,NPC1 promoter act,Luc counter,Rab9 prom act,FLuc counter
Cn1cccc1/C=C1/SC(=S)N(CC(=O)O)C1=O,0%,79%,1%,1%,-2%,?
COc1ccc(Cn2ccc3nc(C)c(C(=O)N4CCN(c5ccccc5F)CC4)cc3c2=O)cc1,·,·,·,·,·,-8%
CC(=O)c1ccc(NC(=O)Nc2ccc(Cl)cc2)cc1,2.1µM*,13µM*,1.4µM*,-3%,1.4µM*,12µM*
COC(=O)c1cnc(SCC(=O)c2ccccc2)n1C,?,·,1µM*,·,1.1µM*,3.4µM*
COc1ccccc1-c1cc(=O)c2cccc(OC)c2o1,·,23%,·,-3%,·,·
Cn1cc(Cl)c(C(=O)N/N=C/c2ccc(OS(=O)(=O)c3ccccc3)cc2)n1,-9%,-3%,4%,4%,0%,24µM*
Cn1cc(Br)c(C(=O)N/N=C/c2cccc(OC3CSC3)c2)n1,8%,6%,0%,-10%,13%,19µM*
CCN(CC)c1ccc(CNc2ccc(Br)cn2)cc1,10µM*,?,?,0%,26%,?
CC(C)OC(=O)c1ccc(NC(=O)c2ccccc2)cc1,17%,13µM*,4µM*,-5%,?,15µM*
Cc1cccc(/C=N/n2c(C)nnc2C)c1,3%,1%,-2%,0%,3%,3%
CCCn1c(SCc2nc(-c3cc(OC)ccc3OC)no2)nnc1-c1ccc(Cl)cc1,·,-8%,·,·,·,-5%
COc1cccc(C(=O)NCC(=O)N/N=C/c2ccc3c(c2)OCO3)c1,6%,·,3%,·,1%,24µM*
Cc1ccc2sc(NC(=O)c3ccc4c(c3)OCCO4)nc2c1C,·,·,·,·,·,2.7µM*
O=c1[nH]c(SCCOc2ccccc2F)nc2ccccc12,8%,·,12%,1%,18%,27µM*
Cc1ccccc1/C=N/Nc1ncnc2nc[nH]c12,?,·,?,·,?,15µM*
Cc1ccccc1Nc1c(-c2ccncc2)nc2ccc(Br)cn12,-5%,13µM*,0%,1%,2%,3%
O=C(/C=C/c1ccco1)NC(=S)Nc1ccccc1,10%,·,28%,·,?,27µM*
CCOc1cc(/C=N/NC(=O)c2nn(C)cc2Br)ccc1OCc1ccccc1Cl,-14%,-16%,-1%,13%,-1%,?
COc1ccc(C)cc1NC(=O)C1CCN(S(=O)(=O)c2c(C)noc2/C=C/c2ccco2)CC1,·,-15%,·,·,·,-4%
CCc1nc(Nc2ccc(N3CCN(C(C)=O)CC3)cc2)c2oc3ccccc3c2n1,-31%,·,5%,·,-3%,?
CN(C)CCN(Cc1ccccc1)S(=O)(=O)c1ccc2[nH]c(=O)ccc2c1,·,·,·,·,·,5%
COc1cccc(/C=C2\SC(=S)N(CC3CCCO3)C2=O)c1 (stereo not drawn),6%,-20%,-3%,1%,-8%,11µM*
CC(C)c1ccc(/C=C/c2ccc(=O)n(C)n2)cc1,10µM*,11µM*,2.2µM*,-7%,1.8µM*,4.8µM*
O=c1cnc2cnc(Oc3ccccc3)nc2n1Cc1ccc(F)cc1,·,-12%,·,0%,·,·
CCOC(=O)c1sc2nc(N3CCOCC3)c3c(c2c1N)CC(C(C)C)OC3 (stereo not drawn),7%,·,-7%,3%,2%,-2%
SMILES,ELG1 genotox,SMN2 splice up,NPC1 promoter act,Luc counter,Rab9 prom act,FLuc counter
O=S(=O)(c1cccc(-c2nc3n(n2)Cc2ccccc2-3)c1)N1CCCC1,0%,-4%,9%,-8%,20%,15µM*
COc1cc(/C=C(/C#N)c2nc3ccccc3[nH]2)ccc1OCC(=O)Nc1ccccc1C,?,-10%,-4%,-9%,-5%,4%
CCOc1ccc(-c2cc(C(=O)O)c3ccccc3n2)c(OCC)c1,-2%,118%,-1%,0%,-2%,17µM*
COc1ccccc1N=Nc1nc(-c2ccccc2)c(-c2ccccc2)[nH]1,-7%,0%,-3%,-3%,0%,12µM*
CCOc1ccc(CCNC(=O)c2sc3ncccc3c2-n2c(C)ccc2C)cc1,·,·,·,·,·,1%
Cc1nn(CCC(=O)Nc2ccccc2Br)c(=O)c2nn(-c3ccccc3)c(C)c12,·,·,·,·,·,0%
O=C(CC(c1cccs1)N1Cc2ccccc2C1=O)Nc1ccccc1F (stereo not drawn),·,·,·,·,·,-7%
COC(=O)c1cc2oc(C)cc2n1CC(=O)Nc1cc(Cl)ccc1OC,·,22%,·,·,·,-2%
COc1ccccc1OCC(=O)Nc1cccc(S(=O)(=O)NC2=NCCCCC2)c1,0%,·,-1%,·,0%,-13%
Oc1cccc(/C=N/Nc2ncnc3c2ncn3Cc2ccccc2)c1,16%,3%,9%,0%,17%,13µM*
Clc1ccc(-c2nc(-c3ccccn3)no2)cc1Cl,?,2.5µM*,0.32µM*,10µM*,0.56µM*,0.95µM*
COc1ccc(C2=CC3=C(Br)C(=O)C(C)(OC(=O)CCc4ccccc4)C(=O)C3=CO2)cc1 (stereo not drawn),·,1%,·,-4%,·,·
CCOC(=O)c1cnc(-n2nc(C)cc2C)nc1NC1CCCC1,-9%,·,-7%,·,-13%,-1%
COc1ccc(C(=O)Nc2cccc(/C=C(\CCC(=O)O)c3nc4ccccc4s3)c2)cc1,0%,·,3.2µM*,·,?,9.5µM*
COCc1c(C(=O)OCC(=O)N2c3ccccc3CC2C)oc2ccccc12 (stereo not drawn),1%,11%,-30%,0%,-2%,-1%
Cc1ccc(C)c(N2CCN(C(=O)c3cc(C)nc4c3c(C)nn4-c3ccccc3)CC2)c1,·,·,·,·,·,3%
O=C(CCc1nc2ccccc2[nH]c1=O)OCc1ccc(S(=O)(=O)N2CCOCC2)cc1,1%,0%,-2%,-1%,3%,2%
CC1CCCCC1NS(=O)(=O)CCNC(=O)c1ccc2c(c1)OCO2 (stereo not drawn),6%,·,-3%,·,0%,2%
Oc1ccccc1-c1cc(-c2ccccc2)no1,?,3.2µM*,5.6µM*,-21%,?,0.85µM*
Cc1ccc2nc(CSc3nnc(NC(=O)C(C)C)s3)cc(=O)n2c1,·,·,·,·,·,3%
COc1ccccc1NC(=O)CCn1c(=O)c2cccn2c2ccccc21,-6%,·,-1%,·,1%,-2%
COc1cc(/C=N/Nc2ccc(F)cc2F)cc(OC)c1O,10%,-10%,2%,-2%,2%,17µM*

# High-throughput results: PubChem, National Center for Advancing Translational Sciences (NCATS)
